These results are taken from PubChem BioAssay (NCI).

Among the test systems are HT29 colon; SNB-75 CNS; SNB-19 CNS; U251 CNS; PC-3 prostate; SK-MEL-5 melanoma; UACC-62 melanoma; LOX IMVI melanoma; SK-MEL-28 melanoma; EKVX NSCLC; SN12C renal; UO-31 renal; TK-10 renal; ACHN renal; CAKI-1 renal; CCRF-CEM leukemia; MOLT-4 leukemia; SK-MEL-2 melanoma; A498 renal.
Common to all, as to test: NCI-60 one-dose screen, 48 h (100 = growth as untreated, 0 = no growth, -100 = all killed)
What all share (details): 10 µM unless noted

About 83,000 compounds went through this panel and 20% of them were active in at least one assay; those are over-represented in the sample as a whole.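 Results are percent growth after 48 hours of single-concentration exposure. 100 means growth as in untreated cells, lower positive values show inhibition; negative values down to -100 show cell death.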 Values without a mark were called inactive. The source made the active and inactive calls. Rule for the calls: active = growth percent below 10; inactive = the rest.

As to `C[C@@H]1C[C@H]2C(=O)O[C@@H](C)C(NC(=O)[C@H](Cc3cc(F)cc(F)c3)NC(=O)Nc3ccc(Cl)cc3F)C(=O)N3CCC[C@H]3C(=O)N3CCCC[C@H]3C(=O)N[C@@H](CO)C(=O)N2C1` (some centres not stated), the growth with HT29 colon was 35.3%; in the test on SNB-75 CNS, 30.8%; in the test on SNB-19 CNS, 28.1%; with U251 CNS, 30%; in the test on PC-3 prostate, 15.5%; with SK-MEL-5 melanoma, -2.76% (active). Moreover, the growth was 29.5% in the test on UACC-62 melanoma; 29.5% with LOX IMVI melanoma; 43.9% in the test with SK-MEL-28 melanoma; 30.9% in the test with EKVX NSCLC; 21.5% in the test with SN12C renal; 34.9% with UO-31 renal. Also, the growth with TK-10 renal was 54.7%; with ACHN renal, 31.9%; in the test on CAKI-1 renal, 17.5%; in the test on CCRF-CEM leukemia, 32.7%; in the test with MOLT-4 leukemia it was 36.5%.
For the molecule `CCn1c(SCC(=O)Nc2cccc(C(=O)/C=C/c3ccc(C)cc3)c2)nc2ccccc2c1=O`, the growth in the test on HT29 colon was 65.8%; in the test with SNB-75 CNS, 93.3%; in the test with SNB-19 CNS it was 81.2%; in the test with U251 CNS, 80.1%; in the test with PC-3 prostate, 60.7%; with SK-MEL-5 melanoma it was 90%. Also, the growth with UACC-62 melanoma is 70.1%; in the test on LOX IMVI melanoma, 37.6%; in the test with SK-MEL-28 melanoma it was 95.8%; in the test with SK-MEL-2 melanoma it was 108%; with EKVX NSCLC, 98.8%; in the test with SN12C renal, 88%. For the same molecule, the growth in the test with UO-31 renal is 58.9%; with TK-10 renal it was 120%; in the test on ACHN renal it was 92.2%; in the test on A498 renal it was 94.2%; with CCRF-CEM leukemia, 67.4%; in the test on MOLT-4 leukemia it was 88%.
`CC1=NC2=NC(=O)/C(=C3/N=C(C)C=C(c4ccccc4)N3N)NN2C(c2ccccc2)=C1`: the growth in the test with HT29 colon is 109%; with SNB-75 CNS, 116%; in the test with SNB-19 CNS it was 96.3%; with U251 CNS, 105%; in the test with PC-3 prostate it was 96.7%; with UACC-62 melanoma, 88.7%. For the same molecule, the growth in the test with LOX IMVI melanoma was 102%; in the test with SK-MEL-28 melanoma it was 109%; in the test with SK-MEL-2 melanoma it was 108%; in the test on EKVX NSCLC, 83.8%; with SN12C renal it was 100%; with UO-31 renal it was 78.6%. The growth was 168% in the test on TK-10 renal; 101% in the test with ACHN renal; 83.2% in the test on CAKI-1 renal; 127% in the test with A498 renal; 109% in the test on CCRF-CEM leukemia; 104% with MOLT-4 leukemia.
For `COc1ccc(OC)c(-c2nc(SCC(=O)c3ccc(Br)cc3)nc(Nc3ccc(S(N)(=O)=O)cc3)c2C#N)c1`, the growth in the test with HT29 colon was 27.2%; in the test on SNB-75 CNS, 22.1%; in the test with SNB-19 CNS, 49.9%; with U251 CNS it was 37.6%; in the test with PC-3 prostate it was 35.3%; in the test with SK-MEL-5 melanoma it was 56.1%. The growth in the test with UACC-62 melanoma was 42.7%; in the test on LOX IMVI melanoma, 32.6%; with SK-MEL-2 melanoma, 30.4%; in the test on EKVX NSCLC, 63.7%; in the test on SN12C renal, 49.1%; in the test on UO-31 renal it was 59.2%. Moreover, the growth with TK-10 renal is 96.3%; in the test on ACHN renal it was 55.9%; in the test on CAKI-1 renal it was 34.4%; with A498 renal, 26.4%; in the test on CCRF-CEM leukemia, 35.4%.
For the molecule `COc1cc(-c2nnc(SCc3ccc(O)c4ncccc34)n2-c2ccccc2)cc(OC)c1OC`, the growth with HT29 colon is 16.7%; with SNB-75 CNS, -6.25% (active); in the test with SNB-19 CNS it was 9.25% (active); with U251 CNS, 4.28% (active); with PC-3 prostate, 15.4%; in the test with SK-MEL-5 melanoma it was -62.4% (active). In addition, the growth in the test on UACC-62 melanoma is -37.4% (active); in the test on LOX IMVI melanoma it was -22.2% (active); in the test on SK-MEL-28 melanoma it was 17.9%; with SK-MEL-2 melanoma, 24.6%; in the test on EKVX NSCLC, 4.34% (active); with SN12C renal it was 8.79% (active). Besides, the growth was -30.2% (active) in the test on UO-31 renal; 15.2% in the test on TK-10 renal; 4.84% (active) in the test on ACHN renal; 1.72% (active) in the test with CAKI-1 renal; 1.54% (active) in the test on A498 renal; 5.95% (active) in the test with CCRF-CEM leukemia. In addition, the growth in the test with MOLT-4 leukemia was 4.98% (active).
For the molecule `C=CCn1c(SCC(=O)Nc2ccc(C(=O)/C=C/c3ccc(C)cc3)cc2)nnc1-c1c[nH]c2ccccc12`, the growth in the test with HT29 colon was 101%; with SNB-75 CNS, 97.4%; in the test on SNB-19 CNS it was 87.5%; with U251 CNS, 92.2%; in the test with PC-3 prostate it was 66.5%; in the test with SK-MEL-5 melanoma, 69.2%. Moreover, the growth was 67.9% with UACC-62 melanoma; 20.9% with LOX IMVI melanoma; 96% in the test on SK-MEL-28 melanoma; 97.3% in the test on SK-MEL-2 melanoma; 61.9% in the test on EKVX NSCLC; 83.6% in the test on SN12C renal. The growth with UO-31 renal was 54.2%; in the test with TK-10 renal, 114%; in the test with ACHN renal, 83.4%; with CAKI-1 renal, 85.4%; in the test on A498 renal, 95.1%; in the test with CCRF-CEM leukemia, 83.1%. The growth with MOLT-4 leukemia is 60.7%.
As for `O=C(c1ccc(O)c(C(=O)N2Cc3ccc(OCCC[P+](c4ccccc4)(c4ccccc4)c4ccccc4)cc3C2)c1)N1Cc2cccc(F)c2C1`, the growth with HT29 colon was 101%; in the test with SNB-75 CNS, 95.4%; with SNB-19 CNS, 38.1%; with U251 CNS it was 56.8%; with PC-3 prostate it was 78.9%; in the test on SK-MEL-5 melanoma, 29.3%. Besides, the growth in the test on UACC-62 melanoma was 45.5%; with LOX IMVI melanoma it was 67.1%; with SK-MEL-28 melanoma it was 58%; with SK-MEL-2 melanoma, 65.2%; with EKVX NSCLC, 70.3%; in the test on SN12C renal it was 88.6%. For the same molecule, the growth in the test on UO-31 renal was 80.6%; in the test on TK-10 renal, 100%; with ACHN renal it was 101%; with CAKI-1 renal it was 93.1%; in the test on A498 renal it was 85.7%; with CCRF-CEM leukemia, 57.4%. The growth in the test with MOLT-4 leukemia is 108%.
For `O=C(CSc1nc2ccccc2c(=O)n1-c1ccccc1)Nc1cccc(C(=O)/C=C/c2ccccc2)c1`, the growth is 96.4% with HT29 colon; 75.6% in the test on SNB-75 CNS; 85.5% in the test on SNB-19 CNS; 71.2% in the test on U251 CNS; 90.4% in the test on PC-3 prostate; 99.5% in the test on SK-MEL-5 melanoma. Besides, the growth with UACC-62 melanoma is 88.7%; with LOX IMVI melanoma, 86.1%; in the test on SK-MEL-28 melanoma, 102%; with SK-MEL-2 melanoma, 100%; with EKVX NSCLC it was 96.7%; with SN12C renal, 98.4%. In addition, the growth is 76% with UO-31 renal; 107% in the test with TK-10 renal; 102% in the test with ACHN renal; 86% in the test on CAKI-1 renal; 98% with A498 renal; 90.3% in the test with CCRF-CEM leukemia. Also, the growth in the test on MOLT-4 leukemia was 88.6%.
In the case of `CC(O)c1cc2ccccc2c(=O)o1` (configuration not stated), the growth was 105% in the test on HT29 colon; 110% with SNB-75 CNS; 99.6% in the test with SNB-19 CNS; 103% with U251 CNS; 95.2% in the test on PC-3 prostate; 97% in the test on SK-MEL-5 melanoma. For the same molecule, the growth in the test with UACC-62 melanoma is 97.9%; with LOX IMVI melanoma, 97.3%; in the test with SK-MEL-28 melanoma, 101%; with EKVX NSCLC it was 102%; in the test on SN12C renal it was 101%; with UO-31 renal, 89.9%. In addition, the growth in the test on TK-10 renal was 105%; with ACHN renal it was 102%; with CAKI-1 renal, 91.5%; in the test on CCRF-CEM leukemia, 1.19% (active); with MOLT-4 leukemia, 107%.
As to `O=C(Cn1cc(-c2ccccc2)nn1)Nc1nc(-c2ccc(Cl)cc2)cs1`, the growth is 102% in the test on HT29 colon; 103% in the test with SNB-75 CNS; 94.7% with SNB-19 CNS; 105% in the test with U251 CNS; 101% in the test with PC-3 prostate; 94.5% in the test on SK-MEL-5 melanoma. For the same molecule, the growth with UACC-62 melanoma was 76.1%; in the test with LOX IMVI melanoma, 101%; with SK-MEL-28 melanoma, 108%; in the test with SK-MEL-2 melanoma it was 103%; in the test with EKVX NSCLC, 98%; in the test on SN12C renal, 96.2%. For the same molecule, the growth is 91% with UO-31 renal; 76.1% in the test with TK-10 renal; 112% in the test with ACHN renal; 107% with CAKI-1 renal; 80.7% in the test with A498 renal; 103% in the test on CCRF-CEM leukemia. For the same molecule, the growth in the test with MOLT-4 leukemia is 97.8%.
